Laboratory results published in PubChem BioAssay AID1159580 (chemical genetic matrix, 2015).
Values joined by “and” are separate entries in the source; they are usually repeats but may differ in a detail not shown here. Equal values may be shown once. Hit rate of the full screen: of about 5,500 compounds, about 2,000 (36%) were called active. Not shown: some 18% with an inconclusive outcome. Rule as the data show it: active = normalized growth mostly below about 0.91 (no sharp cut-off); inconclusive = no clear call, values can overlap the other calls; inactive = mostly above about 0.92. Some of the results follow.

Assay: chemical genetic growth profiling, strain panel (AID 1159580);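 also: tested at 20 µM; growth read once vehicle control cultures reached saturation at 30 °C; 1 = growth at the plate median or of vehicle wells; lower values mean less growth of the strain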
Details: S. cerevisiae deletion strains, growth OD

Measured: normalized growth

COc1ccc2c(c1)OCC(Cc1ccc(OC)c(O)c1)C2=O (configuration not stated)
active: locus YBR009C, strain hhf1, active compounds read low 0.903 | locus YDR195W, strain ref2 1.23 [resistant] | locus YDR392W, strain spt3, active compounds read low 0.449 | locus YDR502C, strain sam2, active compounds read low 0.909 | locus YER155C, strain BEM2 (second series), active compounds read low 0.757 | locus YGL078C, strain dbp3, active compounds read low 0.92 | locus YGL240W, strain doc1, active compounds read low 0.821 | locus YGL253W, strain hxk2, active compounds read low 0.91 | locus YGR135W, strain pre9, active compounds read low 0.868 | locus YHR142W, strain chs7, active compounds read low 0.872 | locus YJL166W, strain qcr8, active compounds read low 0.844
inactive: locus YAL013W, strain DEP1, active compounds read low 0.955 | locus YAL021C, strain ccr4, active compounds read low 0.993 | locus YAL026C, strain drs2, active compounds read low 0.965 | locus YAL030W, strain snc1, active compounds read low 0.953 | locus YBL061C, strain skt5, active compounds read low 0.961 | locus YBR021W, strain FUR4, active compounds read low 0.873 | locus YBR023C, strain chs3, active compounds read low 0.929 | locus YBR171W, strain sec66, active compounds read low 0.937 | locus YBR229C, strain ROT2, active compounds read low 0.98 | locus YBR231C, strain swc5, active compounds read low 0.968 | locus YBR279W, strain paf1, active compounds read low 0.979 | locus YCL011C, strain gbp2, active compounds read low 0.922 | locus YCL016C, strain dcc1, active compounds read low 0.939 | locus YCL029C, strain bik1, active compounds read low 0.952 | locus YCL061C, strain MRC1, active compounds read low 0.933 | locus YCL069W, strain vba3, active compounds read low 0.956 | locus YCR088W, strain abp1, active compounds read low 0.963 | locus YDL005C, strain med2, active compounds read low 0.959 | locus YDL035C, strain GPR1, active compounds read low 0.972 | locus YDL040C, strain nat1, active compounds read low 0.967 | locus YDL074C, strain BRE1, active compounds read low 0.937 | locus YDL101C, strain DUN1, active compounds read low 0.942 | locus YDL185W, strain tfp1, active compounds read low 0.961 | locus YDL192W, strain arf1, active compounds read low 0.958 | locus YDR001C, strain nth1, active compounds read low 0.959 | locus YDR069C, strain doa4, active compounds read low 1.01 | locus YDR101C, strain arx1, active compounds read low 0.972 | locus YDR137W, strain rgp1, active compounds read low 0.974 | locus YDR159W, strain sac3, active compounds read low 0.867 | locus YDR162C, strain NBP2, active compounds read low 0.982 | locus YDR297W, strain sur2, active compounds read low 0.963 | locus YDR318W, strain mcm21, active compounds read low 0.93 | locus YDR334W, strain swr1, active compounds read low 0.977 | locus YDR335W, strain msn5, active compounds read low 0.973 | locus YDR388W, active compounds read low 0.967 | locus YEL003W, strain gim4, active compounds read low 0.933 | locus YEL037C, strain rad23, active compounds read low 0.964 | locus YEL061C, strain CIN8 (second series), active compounds read low 0.968 | locus YEL061C, strain CIN8, active compounds read low 0.978 | locus YER015W, strain faa2, active compounds read low 0.961 | locus YER016W, strain bim1, active compounds read low 0.965 | locus YER110C, active compounds read low 0.931 | locus YER111C, strain swi4, active compounds read low 0.962 | locus YER155C, strain BEM2, active compounds read low 0.963 | locus YER167W, strain BCK2, active compounds read low 0.981 | locus YFR010W, strain ubp6, active compounds read low 0.989 | locus YGL086W, strain mad1, active compounds read low 0.934 | locus YGL167C, strain pmr1, active compounds read low 0.939 | locus YGL173C, strain kem1, active compounds read low 0.924 | locus YGL227W, strain vid30, active compounds read low 0.964 | locus YGL248W, strain PDE1, active compounds read low 0.9 | locus YGR078C, strain PAC10, active compounds read low 0.914 | locus YGR252W, strain gcn5, active compounds read low 0.78 | locus YHR013C, strain ard1, active compounds read low 0.956 | locus YHR027C, strain rpn1, active compounds read low 0.944 | locus YHR030C, strain SLT2, active compounds read low 0.978 | locus YHR079C, strain IRE1 (second series), active compounds read low 0.964 | locus YHR079C, strain IRE1, active compounds read low 0.983 | locus YHR094C, strain hxt1, active compounds read low 0.969 | locus YHR129C, strain ARP1, active compounds read low 0.966 | locus YHR200W, strain rpn10, active compounds read low 0.975 | locus YIL066C, strain RNR3, active compounds read low 0.975 | locus YIL073C, strain SPO22, active compounds read low 0.881 | locus YIL125W, strain kgd1, active compounds read low 0.969 | locus YIR030C, strain dcg1, active compounds read low 0.942 | locus YJL092W, strain hpr5, active compounds read low 0.968 | locus YJL095W, strain BCK1 (second series), active compounds read low 0.94 | locus YJL095W, strain BCK1, active compounds read low 0.903 and 1 | locus YJL115W, strain asf1, active compounds read low 0.969 | locus YJL129C, strain trk1, active compounds read low 0.886 | locus YJL134W, strain LCB3, active compounds read low 0.981 | locus YJL154C, strain vps35, active compounds read low 0.964 | locus YJL164C, strain tpk1, active compounds read low 0.933 | locus YJL168C, strain set2, active compounds read low 0.958 | locus YJL187C, strain SWE1 (second series), active compounds read low 0.926 | locus YJL187C, strain SWE1, active compounds read low 0.983
